S1P2 blocker – human S1P2 receptor antagonists, primary screen, cell-based; Sphingosine 1-phosphate receptor 2 (Homo sapiens), O95136; cell-based S1P2 antagonist assay, inhibition at 5 uM; inhibition, % at 5 µM; 97,000 tested, 0.21% active; AID 736, 2007; in the data active = inhibition above about 45%;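 note: CRE beta-lactamase reporter cells expressing human S1P2 stimulated with S1P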
Mac1 fbg inh – inhibitors of CD11b/CD18 adhesion to fibrinogen, primary screen, K562 cells, luminescence; ATPlite luminescence; Mn2+ added to activate the integrin; inhibition, % at 10 µM; 93,000 tested, 0.54% active;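 active = primary inhibition of 50% or more at 10 µM, then 40% or more on retest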
Target sequence (P05107 whole entry, looked up, other chains not shown): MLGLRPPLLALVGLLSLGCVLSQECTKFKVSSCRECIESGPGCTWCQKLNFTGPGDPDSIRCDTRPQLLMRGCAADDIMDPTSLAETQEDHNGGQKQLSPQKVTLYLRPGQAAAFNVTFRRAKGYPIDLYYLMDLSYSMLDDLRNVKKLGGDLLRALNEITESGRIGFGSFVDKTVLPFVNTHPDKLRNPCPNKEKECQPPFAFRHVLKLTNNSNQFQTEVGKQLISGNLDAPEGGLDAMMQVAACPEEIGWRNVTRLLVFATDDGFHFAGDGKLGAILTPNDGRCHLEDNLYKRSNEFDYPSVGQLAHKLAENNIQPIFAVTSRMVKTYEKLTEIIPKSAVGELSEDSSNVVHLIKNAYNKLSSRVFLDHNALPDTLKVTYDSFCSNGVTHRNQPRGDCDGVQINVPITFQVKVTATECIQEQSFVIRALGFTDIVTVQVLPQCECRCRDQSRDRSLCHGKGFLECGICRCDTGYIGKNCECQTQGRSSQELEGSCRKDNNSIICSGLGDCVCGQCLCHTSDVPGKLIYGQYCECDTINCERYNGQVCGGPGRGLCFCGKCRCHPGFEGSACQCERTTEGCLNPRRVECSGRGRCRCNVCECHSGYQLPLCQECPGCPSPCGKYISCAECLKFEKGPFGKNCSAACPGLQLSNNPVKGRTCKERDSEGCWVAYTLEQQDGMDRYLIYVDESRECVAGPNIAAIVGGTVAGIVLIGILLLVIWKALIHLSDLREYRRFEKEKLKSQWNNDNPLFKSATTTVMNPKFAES
S1P2 agonist – S1P2 receptor agonists, primary screen, cell-based. Sphingosine 1-phosphate receptor 2 (Homo sapiens), O95136. S1P2-expressing cell line, agonist reporter read-out. 97,000 tested, 0.46% active. activation, % at 4.5 µM; in the data active = activation above about 16%
GALR2 blocker – GALR2 antagonists in receptor-expressing cells, primary screen | Galanin receptor type 2 (Homo sapiens), O43603 | inhibition, % at 4 µM | antagonist mode | 140,000 tested, 0.39% active;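 note: cells stimulated with galanin 1-16 at roughly its EC80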
GALR2 agonist – GALR2 receptor agonists, primary screen, cell-based. Galanin receptor type 2 (Homo sapiens), O43603. AID 803, 2007. 140,000 tested, 0.48% active. GALR2-expressing cells, agonist activation read-out. activation, % (no concentration beside the values); in the data active = activation above about 5%, passing the limit was not always enough
CD11b adhes enh – enhancers of CD11b/CD18 adhesion to fibrinogen, primary screen, K562 cells, luminescence | Integrin beta-2 (Homo sapiens) + Integrin alpha-M (Homo sapiens), P05107+P11215 | ATPlite luminescence | activation, % at 10 µM | 93,000 tested, 0.07% active;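 active = 10 µM primary screen giving 50% or more activity, confirmed by 40% or more on retest at that dose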
GALR2 ant conf – GALR2 antagonists, retest of hits, confirmation, cell-based | inhibition, % at 4 µM | 480 tested, 60% active | GALR2-expressing cells, antagonist mode, inhibition | shares compounds with GALR2 blocker;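 note: cells stimulated with galanin at about its EC80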
BLA inhib ctr – inhibitors of NFAT-driven beta-lactamase reporter, confirmation, counter-screen for GALR2 antagonist project, CHO NFAT-bla cells, FRET readout | thapsigargin-stimulated | 480 tested, 36% active | shares compounds with GALR2 blocker | inhibition, % at 4.2 µM;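 active = inhibition above the mean inhibition across tested compounds plus 3 SD, cut at about 27% in these data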
Numbers stand for hits; . = inactive; / = no result shown. An excerpt weighted towards active compounds, which were near 1.4% of everything screened. Cut-off read from the data, not from the text of the source, unless noted: active = inhibition above about 27%; inactive = the rest.

SMILES	S1P2 blocker	Mac1 fbg inh	S1P2 agonist	GALR2 blocker	GALR2 agonist	CD11b adhes enh	GALR2 ant conf	BLA inhib ctr
CC(=O)Oc1ccc2cc(-c3nc4ccccc4n3C)c(=O)oc2c1	.	.	38	37	23	.	.	30
O=C(CCC(=O)c1cccs1)NCc1ccc(Cl)cc1	.	.	.	.	.	.	/	/
CCOc1ccc(C(=O)N/N=C/c2ccc(-c3ccc(S(=O)(=O)Nc4ncccn4)cc3)o2)cc1	.	.	.	.	.	.	/	/
CN(C)c1ccc(C(=O)c2ccc(N(C)C)c3ccccc23)cc1	.	/	.	30	.	/	33	64
CCN(CC)CCNC(=O)C1CCC(=O)N(c2ccc(OC)cc2)C1c1ccc(F)cc1 (stereo not drawn)	.	.	.	.	.	.	/	/
CCOC(=O)COc1ccccc1/C=C\[N+](=O)[O-]	/	.	/	30	.	.	43	30
CSc1ccc(C2C(C#N)=C(N)N(c3ccccc3)C3=C2C(=O)CCC3)cc1 (stereo not drawn)	/	.	/	.	.	.	/	/
COC(=O)Nc1ccc2c(c1)N(C(=O)CCN1CCN3CCCC3C1)c1ccccc1CC2 (stereo not drawn)	/	.	/	28	.	.	.	.
CCOC(=O)Nc1ccc2c(c1)N(C(=O)CCN1CCN3CCCC3C1)c1ccccc1CC2 (stereo not drawn)	.	.	.	.	.	.	/	/
COc1ccc(-c2ccc(OC)cc2)cc1	.	/	.	.	.	/	/	/
COc1cccc(CNC(=O)c2cc3c(C)nc4ccccc4c3o2)c1	.	.	.	.	.	.	/	/
Cc1nc2nc(C)c(CCC(=O)NCCC3=CCCCC3)c(C)n2n1	.	.	.	.	.	.	/	/
Cc1ccc(CCNC(=O)c2ccc(CS(=O)(=O)Cc3ccccc3F)o2)cc1	.	.	.	.	.	.	/	/
Cc1nc2nc(-c3cccs3)cn2nc1C	.	.	.	28	.	.	31	35
CC(C)Nc1ncnc2ccc(Br)cc12	/	/	/	38	.	/	36	.
c1ccc2c(c1)[nH]c1c(NCC3CCCO3)ncnc12 (stereo not drawn)	.	.	.	28	.	.	27	.
Cc1sc(NC(=S)NC(=O)CCc2ccccc2)c(C(N)=O)c1C	/	/	/	33	.	/	28	36
COc1ccc(S(=O)(=O)Nc2cc(Sc3ncn[nH]3)c(O)c3ccccc23)cc1	.	90	.	49	.	.	.	.
CCOCCCNc1ncnc2c1[nH]c1ccccc12	.	.	.	29	.	.	.	.
COc1cc2c(C)nc3onc(-c4ccccc4)c3c2cc1OC	.	.	.	.	.	.	/	/
Cc1ccc(S(=O)(=O)N(CC(=O)NCc2ccco2)C2CCCCC2)cc1	.	/	.	.	.	/	/	/
O=C(Nc1ccc2c(c1)OCCO2)C1CCN(C(=O)c2ccc(Br)cc2)CC1	.	.	.	.	.	.	/	/
O=S(=O)(Nc1cc(Sc2cccc3cccnc23)c(O)c2ccccc12)c1ccc(F)cc1	/	/	/	34	.	/	.	.
COc1cc(C(=O)O/N=C2\C=CC(=O)C(C)=C2)cc(OC)c1OC	.	.	.	77	.	.	33	44
Cc1ccc(NC(=O)CN(C)C(=O)Cn2ncc(Cl)c(Cl)c2=O)cc1	/	.	/	60	.	.	83	33
SMILES	S1P2 blocker	Mac1 fbg inh	S1P2 agonist	GALR2 blocker	GALR2 agonist	CD11b adhes enh	GALR2 ant conf	BLA inhib ctr
CCCCn1c(N)c(-c2nc3ccccc3o2)c2c([N+](=O)[O-])nn(CC)c(=O)c21	/	/	/	.	.	/	/	/
CC(=O)c1c(C)[nH]c(C(=O)OCC(=O)Nc2ccc(Cl)cc2[N+](=O)[O-])c1C	/	.	/	36	.	.	51	.
COc1ccc(-c2cn3nc4c(nc3n2)CCCC4)cc1	.	.	.	31	.	.	.	.
O=C(Nc1cccc(F)c1)c1sc(Cl)nc1-c1ccccc1	/	/	/	27	.	/	.	.
CCOC(=O)c1c(NC(=O)c2cc(-c3ccc(Cl)s3)nc3ccccc23)sc(C(N)=O)c1C	/	.	/	.	.	.	/	/
COc1ccc(Nc2cnn(-c3nc4ccccc4s3)c(=O)c2Cl)cc1	/	/	/	44	.	/	52	58
O=S(=O)(/C(=C/c1ccc(C(F)(F)F)cc1)c1nc2ccccc2[nH]1)c1ccccc1	/	.	/	38	.	.	51	45
N#CC(C#N)=C1C=CC=CN1/C(=C\c1ccccc1Cl)C(=O)c1ccccc1	/	/	/	73	.	/	89	99
COc1ccccc1NC(=O)c1[nH]c(C)c(C(C)=O)c1C	.	.	.	28	.	.	33	.
Cc1ccccc1-c1nc2ccccc2[nH]1	.	/	.	.	.	/	/	/
CCCCOCCCNc1ncnc2c1[nH]c1ccccc12	.	100	.	47	.	.	31	.
CC(C)c1ccc(/C=C(\c2nc3ccccc3[nH]2)S(=O)(=O)c2ccccc2)cc1	/	.	/	.	.	.	/	/
CCOC(=O)C1=C(Cc2ccc(OC)cc2)C(=O)c2ccccc2C1=O	.	.	.	32	.	.	.	.
CC1(C)CC(=O)C(CCC(=O)c2ccccc2)C(C)(C)N1 (stereo not drawn)	.	.	.	.	.	.	/	/
COc1cc(C(=O)ON=C2C=C(C)C(=O)C(C)=C2)cc(OC)c1OC	/	/	/	.	.	/	/	/
C=CCOC(=O)C1=C(C)NC(SCC(=O)N(CC)CC)=C(C#N)C1c1ccco1 (stereo not drawn)	.	.	.	.	.	.	/	/
CCOC(=O)C(O)(CC(=O)Nc1cc(F)ccc1C)C(F)(F)F (stereo not drawn)	.	/	.	29	.	/	.	.
CCCCC(=O)c1ccc(O)cc1O	.	/	.	.	.	/	/	/
O=C1NC(c2ccccc2)C(C(=O)c2cccs2)C(O)(C(F)(F)F)N1 (stereo not drawn)	.	.	.	33	.	.	.	.
CCOC(=O)N1CCN(C(=O)CC(=O)Nc2ccc3nc4n(c(=O)c3c2)CCCCC4)CC1	/	.	/	.	.	.	/	/
Cc1cccc(Nc2nc(N)c([N+](=O)[O-])c(NCc3ccco3)n2)c1	/	/	/	.	.	/	/	/
CCN(CC)c1ccc2cc(C(C)=O)c(=O)oc2c1	.	.	.	.	.	.	/	/
Cc1ccc(C)c(OCCCCCn2ccnc2)c1	.	.	.	.	.	.	/	/
COc1cccc(-c2cn3nc(C)c(C)nc3n2)c1	.	.	.	.	.	.	/	/
COC(=O)c1cc2ccsc2n1Cc1nc(-c2cccc(Cl)c2)oc1C	.	.	.	.	.	.	/	/
CC(CCc1ccccc1)NC(=O)Cc1ccc([N+](=O)[O-])cc1 (stereo not drawn)	/	/	/	.	.	/	/	/
